Cy5 interf NS3h – Cy5 fluorescence quenchers or enhancers, artefact control for HCV NS3 helicase inhibitor project, biochemical, ChemBridge library, Cy5 readout | fluorescence interference ratio at 100 µM | AID 720488, 2013 | 16,000 compounds, 6% hits | Cy5-dT15 DNA with NS3h, fluorescence interference; actives lie on both sides; signal over control mean, under 1 quenches;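 active = compound fluorescence over control fluorescence at most 0.8, a quencher, or at least a set upper limit, an enhancer; inactive = ratio between 0.8 and the set upper limit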
NS3h inh CB – HCV NS3 helicase inhibitors, primary screen, biochemical, fluorescence polarization, ChemBridge library; NS3h Cy5-dT15 DNA binding; Hepatitis C virus NS3 helicase; 16,000 compounds, 1.6% hits; inhibition, % at 100 µM;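 active = inhibition above the average over every tested compound plus 3 SD, cut at about 40% in these data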
Active calls of the source: *. In the library only some 6.8% were active in any assay of this set; here they are far more common.

SMILES	Cy5 interf NS3h	NS3h inh CB
CCc1ccc(NC(=O)c2cccc3ccccc23)cc1	1.1	6
COc1ccc2c(Cl)c(C(=O)N3CCN(c4ccccc4)CC3)sc2c1	0.84	13
O=C(Cn1cnc([N+](=O)[O-])n1)Nc1ccc(F)cc1F	0.76*	6
COc1ccc(C(C)NC(=O)c2ccc(OC)c(OC)c2)cc1 (stereo not drawn)	0.95	13
COC(=O)C1=C(O)/C(=C/c2ccc(N(C)C)cc2)N=C1C	0.99	0
COc1ccc(/C=C/C(=O)N2CCOCC2)cc1Br	0.67*	2
CCOC(=O)Nc1n[nH]c(NC(=O)OCC)c1[N+](=O)[O-]	0.66*	12
CCCNC(=O)c1cc2nc(-c3ccc(OC)cc3)cc(C(F)(F)F)n2n1	0.91	12
Cc1cccc(Nc2cc(C)c(C#N)c3nc4ccccc4n23)c1	1.1	4
O=C(NCc1cccs1)c1cnn2c1NC(c1ccc(Br)cc1)CC2C(F)(F)F (stereo not drawn)	0.49*	19
N/C(Cc1cccc2ccccc12)=N/OC(=O)c1ccco1	1.1	17
CCOc1ccc(CN2CCN(S(C)(=O)=O)CC2)cc1	0.71*	-1
CCOC(=O)c1ccc(Nc2nc3nonc3[nH]c2=O)cc1	0.98	4
CCOC(=O)C1=C(O)/C(=C/c2ccc(Cl)cc2)SC1=Nc1ccc(C)cc1	0.81	-1
CC(=O)Nc1ccc(NC(=S)NC(=O)c2ccco2)cc1	0.87	-6
COc1c(Cl)cc(C(=O)Nc2ccc3oc(-c4ccccc4)nc3c2)cc1Cl	1.1	-37
CN(C)c1ccc(/C=C(\C(=O)c2ccccc2)c2nc3ccccc3s2)cc1	1.1	-2
C=CCc1ccccc1OCCOc1cccc(/C=C2/SC(=S)N(C)C2=O)c1	1.2*	16
C=CCN1C(=O)NC(=O)/C(=C\c2ccc(OCc3ccccc3Cl)c(OC)c2)C1=O	1.2*	9
O=C(Nc1cccc(-c2nc3cc(Cl)ccc3o2)c1)c1ccc2c(c1)OCCO2	0.71*	11
COc1cc(OC)c([N+](=O)[O-])cc1/C=C(/C#N)C(=O)Nc1ccccc1	1.1	-1
COc1ccc(OC)c(N(CC(=O)O)S(C)(=O)=O)c1	1.1	1
O=C(Cc1ccccc1)Nc1ccc(C(=O)Nc2nccs2)cc1	0.68*	21
N#C/C(=C\c1ccc(I)o1)C(=O)NCC1CCCO1 (stereo not drawn)	0.99	9
O=C(N/N=C\c1ccccc1O)/C(=C\c1ccc2c(c1)OCO2)NC(=O)c1ccccc1	1.1	5
SMILES	Cy5 interf NS3h	NS3h inh CB
COc1ccc(C2Nc3ccc4ccccc4c3C3=C2C(=O)CC(C)(C)C3)cc1[N+](=O)[O-] (stereo not drawn)	0.97	9
CCc1ccccc1NC(=O)C(=O)NCc1ccc(F)cc1	1	22
O=[N+]([O-])c1ccccc1NC(=NS(=O)(=O)c1ccccc1)c1ccccc1	0.99	5
O=C(Nc1ccc(/C=C/C(=O)c2cccs2)cc1)c1ccc(Br)cc1	1	-4
COc1ccc(N(CC(=O)Nc2ccccc2Br)S(C)(=O)=O)c(OC)c1	0.98	7
Cc1ccc(/C=C2/C=C(c3ccccc3)OC2=O)cc1	0.95	5
O=C1C(=O)N(c2cccc([N+](=O)[O-])c2)C(c2ccccc2Cl)C1=C(O)c1ccccc1 (stereo not drawn)	0.99	-5
COc1cccc(-n2c(O)c(C=C3C=Nc4ccccc43)sc2=S)c1	1.1	14
O=C(COc1cccc2ccccc12)NCc1ccco1	0.89	4
O=C(Nc1ccc(OCc2ccccc2)cc1)C(c1ccccc1)c1ccccc1	0.98	8
O=C(O/N=C\c1ccc([N+](=O)[O-])cc1)c1cccs1	0.75*	3
Cc1csc(NC(=O)c2c(O)c3ccccc3[nH]c2=O)n1	1.2*	0
COc1ccc(OC)c(NC(=O)CN(c2cccc([N+](=O)[O-])c2)S(=O)(=O)c2ccccc2)c1	0.67*	20
Cc1c(Cl)c(C(F)(F)F)nn1CC(=O)Nc1ccccc1C(F)(F)F	1	2
Cc1ccc(OCCSc2ncnc3nc[nH]c23)cc1	0.93	1
O=C(/C=C/c1ccc(-c2cccc([N+](=O)[O-])c2)o1)c1cccs1	1.1	-5
CN(C)c1ccc(/C=c2\sc3nc4ccccc4n3c2=O)cc1	0.99	4
CCOC(=O)c1ccc(N2NC(=O)/C(=C/c3cccc(I)c3)C2=O)cc1	0.79*	20
COc1cccc(N2C(=O)C(=O)C(=C(O)c3ccccc3)C2c2ccc(Cl)cc2)c1 (stereo not drawn)	1	9
COc1ccc(N(CC(=O)NCCc2ccc(OC)c(OC)c2)S(=O)(=O)c2ccc(OC)c(OC)c2)cc1	1.2*	24
O=C(c1nn2c(c1Br)NC(c1cccs1)CC2C(F)(F)F)N1CCOCC1 (stereo not drawn)	1.1	5
O=C(Nc1cc(NC(=O)c2ccccc2)cc(C(=O)Nc2nccs2)c1)c1ccccc1	1	-1
O=C(c1c(Cl)cccc1Cl)N1CCN(c2ccc([N+](=O)[O-])cc2)CC1	1	23
CC(=O)C(C(C)=O)C1=CC(=O)C(=O)c2ccccc21	0.53*	6
O=C(/C=C\c1ccccc1)Nc1ccc2c3c(cccc13)CC2	0.73*	23

Assay outcomes: PubChem, Milwaukee Institute for Drug Discovery
